From the supplement of paper PMC11732987, “Enantioselective OTUD7B fragment discovery through chemoproteomics screening and high-throughput optimisation” (Communications Chemistry, 2025)

Legend:
Experiment in all cases: log2 ratio of Biotin-Ahx-Ub-VS probe labelling (fragment/DMSO); higher = less target engagement (more negative = stronger competition), active = hit call of the paper (q ≤ 0.05, log2 ratio ≤ -1)
Conditions in all cases: compound concentration: 200 uM; treatment time: 3 h
[1] = molecular target: USP34 (UniProt Q70CQ2)
USP34, sequence (Q70CQ2 whole entry, the tested form may be a part): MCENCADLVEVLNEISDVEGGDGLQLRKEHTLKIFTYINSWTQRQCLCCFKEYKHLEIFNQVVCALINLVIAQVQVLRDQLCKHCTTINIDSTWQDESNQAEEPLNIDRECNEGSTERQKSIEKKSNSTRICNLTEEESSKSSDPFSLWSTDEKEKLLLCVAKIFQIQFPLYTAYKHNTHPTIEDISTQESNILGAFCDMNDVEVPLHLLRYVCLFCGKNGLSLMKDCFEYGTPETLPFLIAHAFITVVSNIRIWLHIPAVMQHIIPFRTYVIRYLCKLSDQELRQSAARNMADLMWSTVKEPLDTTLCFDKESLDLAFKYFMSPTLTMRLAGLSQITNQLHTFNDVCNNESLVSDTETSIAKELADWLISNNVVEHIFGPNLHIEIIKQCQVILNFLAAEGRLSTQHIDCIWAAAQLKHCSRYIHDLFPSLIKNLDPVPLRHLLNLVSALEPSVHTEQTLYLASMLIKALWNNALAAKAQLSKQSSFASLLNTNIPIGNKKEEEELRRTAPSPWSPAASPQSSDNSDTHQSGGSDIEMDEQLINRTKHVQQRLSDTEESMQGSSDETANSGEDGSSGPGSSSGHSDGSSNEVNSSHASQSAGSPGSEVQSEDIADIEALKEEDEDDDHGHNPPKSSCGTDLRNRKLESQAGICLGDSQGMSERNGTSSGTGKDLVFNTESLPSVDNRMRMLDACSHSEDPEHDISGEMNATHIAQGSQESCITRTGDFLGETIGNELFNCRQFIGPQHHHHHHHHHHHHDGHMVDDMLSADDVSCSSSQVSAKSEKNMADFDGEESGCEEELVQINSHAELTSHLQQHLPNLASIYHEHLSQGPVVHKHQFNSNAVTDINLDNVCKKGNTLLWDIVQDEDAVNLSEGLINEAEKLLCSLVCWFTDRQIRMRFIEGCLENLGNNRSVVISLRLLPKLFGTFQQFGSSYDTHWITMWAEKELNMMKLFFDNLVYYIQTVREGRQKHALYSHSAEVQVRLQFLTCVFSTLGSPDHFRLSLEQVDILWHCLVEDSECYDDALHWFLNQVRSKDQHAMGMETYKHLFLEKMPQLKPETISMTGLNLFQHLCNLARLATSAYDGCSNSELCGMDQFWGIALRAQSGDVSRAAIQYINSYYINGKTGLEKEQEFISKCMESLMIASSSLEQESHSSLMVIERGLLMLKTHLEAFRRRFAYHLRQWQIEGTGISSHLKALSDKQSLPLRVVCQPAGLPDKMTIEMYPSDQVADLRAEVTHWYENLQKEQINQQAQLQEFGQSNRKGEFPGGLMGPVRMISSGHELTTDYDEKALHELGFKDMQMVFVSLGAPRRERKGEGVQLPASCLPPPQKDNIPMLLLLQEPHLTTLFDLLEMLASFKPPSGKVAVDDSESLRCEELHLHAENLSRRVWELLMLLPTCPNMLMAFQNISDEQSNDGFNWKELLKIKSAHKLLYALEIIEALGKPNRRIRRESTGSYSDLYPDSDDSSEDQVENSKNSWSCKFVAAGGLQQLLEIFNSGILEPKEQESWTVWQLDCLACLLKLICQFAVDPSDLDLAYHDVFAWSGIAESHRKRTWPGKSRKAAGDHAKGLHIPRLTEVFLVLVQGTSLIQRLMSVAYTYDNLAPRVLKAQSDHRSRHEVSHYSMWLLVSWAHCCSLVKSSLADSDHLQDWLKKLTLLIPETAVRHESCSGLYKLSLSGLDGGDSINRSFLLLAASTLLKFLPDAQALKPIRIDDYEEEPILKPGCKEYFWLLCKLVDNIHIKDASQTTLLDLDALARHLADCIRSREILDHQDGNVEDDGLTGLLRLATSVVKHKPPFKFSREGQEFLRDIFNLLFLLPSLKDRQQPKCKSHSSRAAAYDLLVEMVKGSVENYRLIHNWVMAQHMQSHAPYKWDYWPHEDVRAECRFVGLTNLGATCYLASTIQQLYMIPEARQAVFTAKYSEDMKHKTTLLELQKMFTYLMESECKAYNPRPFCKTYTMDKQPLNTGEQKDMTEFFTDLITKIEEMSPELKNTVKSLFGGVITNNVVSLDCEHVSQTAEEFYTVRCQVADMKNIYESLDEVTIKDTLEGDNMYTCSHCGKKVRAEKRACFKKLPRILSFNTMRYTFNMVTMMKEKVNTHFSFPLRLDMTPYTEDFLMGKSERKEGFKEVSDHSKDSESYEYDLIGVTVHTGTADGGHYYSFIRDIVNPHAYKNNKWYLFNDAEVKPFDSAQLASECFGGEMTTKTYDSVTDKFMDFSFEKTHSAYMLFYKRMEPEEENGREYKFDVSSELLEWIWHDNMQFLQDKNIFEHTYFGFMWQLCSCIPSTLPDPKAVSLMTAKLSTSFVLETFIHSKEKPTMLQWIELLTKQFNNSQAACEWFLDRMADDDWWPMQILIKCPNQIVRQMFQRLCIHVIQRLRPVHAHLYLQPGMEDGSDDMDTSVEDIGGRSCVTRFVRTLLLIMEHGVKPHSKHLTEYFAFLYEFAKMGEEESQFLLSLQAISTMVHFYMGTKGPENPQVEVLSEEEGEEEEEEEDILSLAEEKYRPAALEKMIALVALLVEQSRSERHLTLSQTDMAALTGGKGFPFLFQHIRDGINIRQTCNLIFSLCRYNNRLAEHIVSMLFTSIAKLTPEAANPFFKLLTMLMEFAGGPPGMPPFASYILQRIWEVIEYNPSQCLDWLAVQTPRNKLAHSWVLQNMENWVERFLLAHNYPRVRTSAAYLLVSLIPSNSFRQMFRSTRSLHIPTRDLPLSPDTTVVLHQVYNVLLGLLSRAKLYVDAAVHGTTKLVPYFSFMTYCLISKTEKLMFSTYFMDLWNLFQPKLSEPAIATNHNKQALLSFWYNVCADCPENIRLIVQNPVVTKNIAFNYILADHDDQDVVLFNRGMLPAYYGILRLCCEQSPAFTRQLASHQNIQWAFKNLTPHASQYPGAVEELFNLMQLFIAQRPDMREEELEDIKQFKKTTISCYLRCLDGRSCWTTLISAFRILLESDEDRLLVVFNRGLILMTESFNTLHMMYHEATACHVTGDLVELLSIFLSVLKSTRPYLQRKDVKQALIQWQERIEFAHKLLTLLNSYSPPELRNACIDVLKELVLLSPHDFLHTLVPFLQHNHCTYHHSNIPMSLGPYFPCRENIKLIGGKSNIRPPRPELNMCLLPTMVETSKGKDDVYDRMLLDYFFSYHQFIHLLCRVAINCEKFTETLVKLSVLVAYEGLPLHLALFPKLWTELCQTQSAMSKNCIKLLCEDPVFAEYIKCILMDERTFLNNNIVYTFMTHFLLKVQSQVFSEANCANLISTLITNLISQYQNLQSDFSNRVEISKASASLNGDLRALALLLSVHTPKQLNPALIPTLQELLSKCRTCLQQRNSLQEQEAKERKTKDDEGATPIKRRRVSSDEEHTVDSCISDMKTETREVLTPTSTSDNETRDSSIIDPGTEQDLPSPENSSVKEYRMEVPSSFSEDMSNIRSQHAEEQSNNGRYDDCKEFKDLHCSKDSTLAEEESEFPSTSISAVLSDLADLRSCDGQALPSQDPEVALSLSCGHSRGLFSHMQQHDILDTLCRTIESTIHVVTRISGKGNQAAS
Method in brief: (§1)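 HEK293T lysate (495 µg per sample, in Tris/CHAPS/IGEPAL buffer with protease inhibitors) was treated in triplicate with fragment at 200 µM or with DMSO for 3 h. It was then treated with Biotin-Ahx-Ub-VS (0.5 µM final) for 1 h. Labelled DUBs were NeutrAvidin-enriched, digested with LysC and trypsin, and run by diaPASEF LC-MS/MS. Spectronaut label-free quantities were global-median-normalised. Values are average log2 ratios fragment/DMSO by unpaired t-test, using proteins with ≥2 unique peptides.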

[2] = molecular target: T1, USP36 (UniProt Q9P275)
T1 sequence (whole entry): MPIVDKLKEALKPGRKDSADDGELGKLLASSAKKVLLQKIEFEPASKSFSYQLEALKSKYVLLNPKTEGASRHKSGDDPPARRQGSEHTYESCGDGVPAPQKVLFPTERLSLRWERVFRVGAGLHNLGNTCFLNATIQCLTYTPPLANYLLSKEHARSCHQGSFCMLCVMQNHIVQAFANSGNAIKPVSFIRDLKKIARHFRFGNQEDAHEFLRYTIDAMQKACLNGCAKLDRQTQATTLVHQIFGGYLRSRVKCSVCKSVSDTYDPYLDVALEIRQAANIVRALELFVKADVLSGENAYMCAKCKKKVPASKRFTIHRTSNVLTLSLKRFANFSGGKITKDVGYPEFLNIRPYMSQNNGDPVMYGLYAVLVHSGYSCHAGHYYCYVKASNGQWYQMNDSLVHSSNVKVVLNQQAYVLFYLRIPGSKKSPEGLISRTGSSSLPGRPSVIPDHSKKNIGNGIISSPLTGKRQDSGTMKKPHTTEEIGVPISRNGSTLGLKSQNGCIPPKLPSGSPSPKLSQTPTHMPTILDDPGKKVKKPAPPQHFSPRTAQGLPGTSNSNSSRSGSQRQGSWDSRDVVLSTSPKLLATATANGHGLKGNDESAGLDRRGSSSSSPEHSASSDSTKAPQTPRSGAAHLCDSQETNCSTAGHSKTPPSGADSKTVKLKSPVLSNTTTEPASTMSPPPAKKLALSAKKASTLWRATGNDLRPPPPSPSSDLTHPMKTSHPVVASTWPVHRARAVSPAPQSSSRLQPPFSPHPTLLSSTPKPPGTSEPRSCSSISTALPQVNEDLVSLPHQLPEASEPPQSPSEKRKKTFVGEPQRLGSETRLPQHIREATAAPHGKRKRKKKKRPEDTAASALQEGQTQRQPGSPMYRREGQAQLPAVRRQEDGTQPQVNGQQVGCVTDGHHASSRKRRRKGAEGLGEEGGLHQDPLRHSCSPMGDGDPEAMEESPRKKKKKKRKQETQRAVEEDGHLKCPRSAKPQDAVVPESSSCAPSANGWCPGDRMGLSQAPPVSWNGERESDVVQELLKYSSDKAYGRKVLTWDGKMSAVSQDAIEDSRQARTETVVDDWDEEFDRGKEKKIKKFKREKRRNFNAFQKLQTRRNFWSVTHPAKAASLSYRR
Method in brief: as §1

[3] = molecular target: T2, USP38 (UniProt Q8NB14)
T2 sequence (whole entry): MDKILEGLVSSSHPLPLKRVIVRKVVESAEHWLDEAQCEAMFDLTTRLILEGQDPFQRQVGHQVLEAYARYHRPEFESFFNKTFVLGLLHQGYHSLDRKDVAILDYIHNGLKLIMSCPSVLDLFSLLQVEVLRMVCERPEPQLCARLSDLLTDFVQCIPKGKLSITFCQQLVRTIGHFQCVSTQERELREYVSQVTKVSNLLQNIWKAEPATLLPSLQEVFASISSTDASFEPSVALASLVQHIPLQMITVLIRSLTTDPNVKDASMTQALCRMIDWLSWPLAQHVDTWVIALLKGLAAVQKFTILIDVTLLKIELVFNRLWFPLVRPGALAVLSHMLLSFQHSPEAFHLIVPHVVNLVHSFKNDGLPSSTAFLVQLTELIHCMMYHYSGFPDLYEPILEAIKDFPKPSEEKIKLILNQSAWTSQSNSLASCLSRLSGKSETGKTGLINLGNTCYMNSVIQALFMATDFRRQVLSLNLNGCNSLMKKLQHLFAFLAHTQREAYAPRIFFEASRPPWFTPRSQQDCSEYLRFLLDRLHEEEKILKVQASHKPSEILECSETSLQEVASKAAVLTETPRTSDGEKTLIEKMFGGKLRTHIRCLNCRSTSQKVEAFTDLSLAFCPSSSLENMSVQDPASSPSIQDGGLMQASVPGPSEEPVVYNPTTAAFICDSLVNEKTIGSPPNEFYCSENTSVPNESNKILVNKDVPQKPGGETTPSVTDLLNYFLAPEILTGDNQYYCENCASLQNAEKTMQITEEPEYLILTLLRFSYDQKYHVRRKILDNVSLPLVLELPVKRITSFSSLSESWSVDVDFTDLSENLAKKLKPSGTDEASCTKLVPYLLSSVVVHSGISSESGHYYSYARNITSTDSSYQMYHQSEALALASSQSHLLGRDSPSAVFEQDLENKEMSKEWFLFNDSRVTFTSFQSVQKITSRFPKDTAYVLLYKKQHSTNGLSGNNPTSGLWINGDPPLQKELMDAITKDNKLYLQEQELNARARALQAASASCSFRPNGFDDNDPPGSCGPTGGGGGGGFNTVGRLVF
Method in brief: as §1

[4] = molecular target: T3, USP39 (UniProt Q53GS9)
T3 sequence (whole entry): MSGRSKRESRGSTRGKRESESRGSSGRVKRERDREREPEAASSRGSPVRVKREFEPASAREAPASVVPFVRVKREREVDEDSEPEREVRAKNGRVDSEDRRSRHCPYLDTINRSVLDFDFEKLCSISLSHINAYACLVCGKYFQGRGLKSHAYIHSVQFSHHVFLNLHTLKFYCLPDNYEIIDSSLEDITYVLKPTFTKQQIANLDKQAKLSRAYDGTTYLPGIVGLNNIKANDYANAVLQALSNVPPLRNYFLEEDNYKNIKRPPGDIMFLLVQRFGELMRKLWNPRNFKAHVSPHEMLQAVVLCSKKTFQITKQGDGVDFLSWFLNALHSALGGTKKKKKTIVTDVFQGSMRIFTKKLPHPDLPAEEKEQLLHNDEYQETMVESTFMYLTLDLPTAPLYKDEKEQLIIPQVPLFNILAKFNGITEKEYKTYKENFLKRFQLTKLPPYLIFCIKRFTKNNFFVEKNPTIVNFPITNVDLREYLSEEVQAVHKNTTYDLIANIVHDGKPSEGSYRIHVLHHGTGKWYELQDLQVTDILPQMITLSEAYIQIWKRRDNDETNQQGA
Method in brief: as §1

[5] = molecular target: T4, USP4 (UniProt Q13107)
T4 sequence (whole entry): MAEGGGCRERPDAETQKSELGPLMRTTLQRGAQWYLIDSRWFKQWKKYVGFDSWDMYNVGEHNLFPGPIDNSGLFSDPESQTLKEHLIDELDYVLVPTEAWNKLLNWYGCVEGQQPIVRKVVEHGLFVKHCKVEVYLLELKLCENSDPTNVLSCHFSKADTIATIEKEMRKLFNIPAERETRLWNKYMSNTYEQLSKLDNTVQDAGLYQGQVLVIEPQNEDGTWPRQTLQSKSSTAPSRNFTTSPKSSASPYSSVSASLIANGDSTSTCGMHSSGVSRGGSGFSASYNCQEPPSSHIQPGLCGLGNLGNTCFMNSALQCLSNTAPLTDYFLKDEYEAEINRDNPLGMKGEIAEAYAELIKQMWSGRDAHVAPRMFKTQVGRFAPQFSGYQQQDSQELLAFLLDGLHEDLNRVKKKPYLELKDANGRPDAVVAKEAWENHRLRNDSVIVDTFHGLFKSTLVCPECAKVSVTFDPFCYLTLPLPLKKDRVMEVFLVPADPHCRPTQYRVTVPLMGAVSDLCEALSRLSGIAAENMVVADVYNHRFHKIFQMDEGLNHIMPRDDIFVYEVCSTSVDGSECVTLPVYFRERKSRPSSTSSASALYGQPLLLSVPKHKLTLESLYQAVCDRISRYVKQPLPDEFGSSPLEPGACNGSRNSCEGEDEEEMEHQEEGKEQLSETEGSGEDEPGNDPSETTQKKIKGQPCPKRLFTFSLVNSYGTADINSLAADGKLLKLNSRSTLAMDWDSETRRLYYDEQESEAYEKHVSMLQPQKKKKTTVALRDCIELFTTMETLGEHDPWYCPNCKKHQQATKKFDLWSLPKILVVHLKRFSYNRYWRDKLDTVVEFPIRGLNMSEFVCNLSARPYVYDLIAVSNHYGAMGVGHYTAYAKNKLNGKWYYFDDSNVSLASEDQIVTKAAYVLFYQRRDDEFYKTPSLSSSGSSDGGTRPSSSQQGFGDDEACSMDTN
Method in brief: as §1

Measured: log2 ratio of Biotin-Ahx-Ub-VS probe labelling

O=C(CCl)NCc1cccc(N2CCCC2=O)c1
inactive: [1] -0.203 | [2] -0.212 | [3] -0.128 | [4] -0.0958 | [5] 0.0693
